Source: PubChem (National Center for Advancing Translational Sciences (NCATS))
AmpC detergent = AmpC beta-lactamase inhibition with detergent present; AmpC hydrolysis of nitrocefin, absorbance 480 nm, 0.01% Triton; P00811; AID 485294; actives 0.041% (n = 370,000); Potency, µM (highest dose often 114 µM), actives largely listed as inhibitors; further: nearly all actives have a fitted effect of over 25% in size
Target sequence (P00811 whole entry, looked up): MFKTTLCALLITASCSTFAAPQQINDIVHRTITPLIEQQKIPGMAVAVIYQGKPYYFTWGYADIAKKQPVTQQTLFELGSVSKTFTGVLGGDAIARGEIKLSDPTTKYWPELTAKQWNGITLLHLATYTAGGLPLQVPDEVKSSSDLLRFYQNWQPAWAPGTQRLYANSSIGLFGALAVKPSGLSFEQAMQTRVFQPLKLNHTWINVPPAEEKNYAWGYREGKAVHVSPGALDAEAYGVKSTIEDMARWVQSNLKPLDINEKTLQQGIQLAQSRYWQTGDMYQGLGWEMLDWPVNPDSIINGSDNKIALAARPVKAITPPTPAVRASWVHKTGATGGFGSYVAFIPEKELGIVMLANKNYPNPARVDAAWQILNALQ
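20 mM phosphate pH 7.0 + 0.01% (detergent screen) or 0.0001% Triton X-100; 5.3 nM AmpC reagent; cpd preinc 15 min RT; nitrocefin (800 uM stock) to start; A480 q20 s × 4 min; Activity was normalised to no-enzyme and no-compound control wells.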
FMDV inh = foot and mouth disease virus antiviral activity; actives 1.2% (n = 410,000); Potency, µM (top dose mostly 57.9 µM), most hits filed as inhibitors; FMDV antiviral cell-based qHTS; AID 1159524; calls by dose curve; tested in HEK293T cells; further: read-out not given here; nearly all actives have a fitted effect of over 45% in size
HCMV antiviral = inhibitors of human cytomegalovirus; HFF cells, HCMV-luciferase reporter, 72 h; active compounds read low; activity change, negative = inhibition, % at 57.5 µM; actives 4.5% (n = 410,000); AID 1259415; in the data active means activity change below about -60%; inconclusive means no clear call, values can overlap the other calls; inactive means above about -39%
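Luciferase read-out from HCMV-luciferase-infected HFFs (MOI 1 PFU/cell) 72 h post infection at 37C; compounds added after 16 h cell attachment; activity normalized between buffer-only basal and Salinomycin (10uM) inhibitor controls.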
AmpC inh no detg = blocks E. coli AmpC beta-lactamase in detergent-free assay; P00811; Potency, µM (titrated, usually from 57.1 µM), usual class: inhibitors; AmpC nitrocefin hydrolysis, absorbance 480 nm, 0.0001% Triton; actives 0.52% (n = 330,000); AID 485341; further: nearly all actives have a fitted effect of over 20% in size
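AmpC (5.3 nM in the dispensed reagent) in 20 mM phosphate pH 7.0 with 0.01% (detergent screen) or 0.0001% Triton X-100 was preincubated with compounds for 15 min at room temperature. Nitrocefin was then added from an 800 uM solution, and hydrolysis was followed at 480 nm.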
HCV inhibitor = blocks hepatitis C virus; Huh7.5.1 HCVcc-Cre infection, luciferase reporter, 44 h; Potency, µM (titrated, usually from 41.8 µM), usual class: inhibitors; actives 3.4% (n = 340,000)
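Cells seeded at 1,000/well and cultured 4 h, then compounds added followed by HCVcc-Cre virus (~0.5 moi). After 44 h further culture, luciferase substrate was added, plates held 15 min at room temperature, and luminescence read for 15 sec.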
Of the large screens only hits and unclear results are named; the others gave an inactive call; ! = not active in a repeat. Shown are actives, neighbours in structure and some others; about 7.3% of the full set was active somewhere. Unless noted, the call rests on the fitted dose curve; in most records, active means well fitted curve in the direction sought with a large enough effect; inconclusive means small, poorly fitted or top-dose-only effect, or another doubt; inactive means no such curve, though single readings can be large; an effect the other way counts as inactive or inconclusive.

O=C(/C(=C/c1ccc(Cl)cc1)c1nc2ccccc2[nH]1)c1cccs1	FMDV inh inconclusive, HCV inhibitor 11µM (no result: HCMV antiviral)
S=C(Nc1ccc(Cl)c(Cl)c1)NC1CCN(Cc2ccccc2)CC1	AmpC detergent inconclusive, FMDV inh 14µM, HCMV antiviral -78, HCV inhibitor 14µM
COc1ccc(N2C(=O)C(=O)N(c3ccc(OC)cc3)P2(=O)N(CCCl)CCCl)cc1	HCMV antiviral -74.8 (no result: AmpC detergent, AmpC inh no detg)
O=C(CSc1cn[nH]n1)Nc1ccc(Cl)cc1Cl	none
O=C(Cc1ccc(Cl)cc1)NCCCNC(=O)c1cccnc1	none
CCCNC(=O)c1ccc(COc2ccc(CCC)cc2OC)o1	FMDV inh inconclusive, HCMV antiviral -62, HCV inhibitor inconclusive
O=C(NC1CCCC1)c1cn(C2CCCN(Cc3ccc4c(c3)OCCO4)C2)nn1 (centres undefined)	none (no result: AmpC detergent, HCMV antiviral, AmpC inh no detg, HCV inhibitor)
NCCC(=O)N1c2ccccc2Sc2ccc(Cl)cc21	HCV inhibitor inconclusive
O=C([O-])c1ccc(-[n+]2c(-c3ccccc3)cc(-c3ccccc3)cc2-c2ccccc2)cc1	AmpC detergent inconclusive
CCOc1ccccc1OCCCC(=O)N(C)CC(=O)Nc1cc(C)ccc1C	AmpC detergent inconclusive, HCMV antiviral -70
Cc1ccccc1Nc1c(-c2ccncc2)nc2ccc(Cl)cn12	FMDV inh inconclusive, HCMV antiviral -61!
COc1ccc(OC)c(NC(=O)C2(C)CCN2C(=O)CCC2CCCC2)c1 (centres undefined)	FMDV inh inconclusive (no result: AmpC detergent, AmpC inh no detg, HCV inhibitor)
COc1ccccc1/C=C/C=N/NC(=O)c1cc(-c2ccc(C)o2)[nH]n1	HCMV antiviral inconclusive, HCV inhibitor 10µM
Cc1cccc(NC(=O)CSc2nnc(N)s2)c1	none (no result: AmpC inh no detg, HCV inhibitor)
O=C(C[C@H]1C=C[C@H](NC(=O)c2ccccn2)[C@@H](CO)O1)NCc1cc(F)cc(F)c1	none (no result: AmpC detergent, AmpC inh no detg, HCV inhibitor)
Cc1cc(C)c2ccc(N)nc2c1O	HCMV antiviral -105, HCV inhibitor 11µM
COc1cc(-c2n[nH]c3ccnc(-c4cccc(OC(F)(F)F)c4)c23)cc(OC)c1OC	none (no result: AmpC detergent, FMDV inh, AmpC inh no detg, HCV inhibitor)
CC(C)[C@H](NC(=O)OC(C)(C)C)c1cc(C(=O)N(C)CCN(C)C)c(N)s1	none (no result: AmpC detergent, AmpC inh no detg, HCV inhibitor)
Cc1ccc(N(CC(=O)Nc2cc(C)cc(C)c2)S(=O)(=O)c2c(C)noc2C)cc1	FMDV inh inconclusive, HCMV antiviral -85, HCV inhibitor inconclusive
CC(C)CC(=O)Nc1ccccc1N1CCCC1	HCMV antiviral -78
COc1ccc(C(CC(=O)N2CCCC2)c2c(OC)cc(OC)c3c(-c4ccccc4)cc(=O)oc23)cc1 (centres undefined)	HCV inhibitor inconclusive
Cc1ccc(NC(=O)c2cnn3c(C(F)F)cc(-c4ccccc4)nc23)c(C)c1	none (no result: AmpC inh no detg, HCV inhibitor)
Cc1ccc2nc(-c3ccc(C#N)cc3)c(Cc3cccc(F)c3)n2c1	none (no result: AmpC detergent, FMDV inh, AmpC inh no detg, HCV inhibitor)
CCn1c(-c2ccccc2F)nc2cc(NC(C)=O)cc(C(=O)NC(c3ccccn3)C(F)(F)F)c21 (centres undefined)	none (no result: AmpC detergent, HCMV antiviral, AmpC inh no detg, HCV inhibitor)
COC(=O)CN1C(=O)[C@H]2[C@@H](c3ccc(C)o3)N3C(=O)CN(Cc4ccccc4)C(=O)[C@@]3(C)[C@H]2C1=O	HCMV antiviral -83.1
CCCCn1c(N)c(N(CC)C(=O)c2cccs2)c(=O)[nH]c1=O	HCMV antiviral -61 (no result: AmpC detergent)
O=C(CSc1nc2ccc([N+](=O)[O-])cc2[nH]1)NC1CCCCCC1	FMDV inh 5.62µM, HCV inhibitor 14.1µM
CCOC(=O)NCc1ccc2[nH]c(C)cc2c1	AmpC detergent inconclusive, FMDV inh inconclusive
CC(OC(=O)/C=C/c1ccco1)C(=O)NC1CCCCC1 (centres undefined)	none (no result: AmpC detergent, AmpC inh no detg, HCV inhibitor)
COc1ccc(Cn2c(=O)c3ccccc3n3c(-c4cccc(OC)c4OC)nnc23)cc1	HCMV antiviral -89.2 (no result: AmpC inh no detg, HCV inhibitor)
Cc1cc2cc3c(cc2nc1SCC(=O)N1CCCC1)OCCO3	HCMV antiviral -61
CCN(CCCNC(=O)c1cc2c(=O)[nH]c3ccccc3c2s1)c1ccccc1	HCMV antiviral -81 (no result: AmpC inh no detg, HCV inhibitor)
Cn1c(CC(=O)NNC(=O)c2cncc(Br)c2)nc2ccccc21	none (no result: AmpC detergent)
CCOc1cc(C(=O)N/N=C/C(Br)=C/c2ccccc2)cc(OCC)c1OCC	HCMV antiviral -76.2, HCV inhibitor inconclusive
COc1cc(=O)n2c(c1C(=O)NCc1ccco1)CCN(Cc1c(F)cccc1F)CC2	none (no result: AmpC detergent, HCMV antiviral, AmpC inh no detg, HCV inhibitor)
CNCC(=O)Nc1ccc(Cl)c(C(F)(F)F)c1	none
CN(C)c1ccc(NC(=O)/C=C/c2ccccc2Cl)cc1	AmpC detergent inconclusive, AmpC inh no detg 2.5µM, HCV inhibitor inconclusive
NCCCC(=O)N1c2ccccc2Sc2ccc(Cl)cc21	HCV inhibitor 5µM
COc1ccc(CNS(=O)(=O)c2ccc(C3CNC(=O)C3)cc2)cc1 (centres undefined)	AmpC detergent inconclusive, HCV inhibitor 3.16µM (no result: FMDV inh)
CCOc1cc(CNCCc2c[nH]c3ccccc23)cc(Cl)c1OCC	HCMV antiviral -63, HCV inhibitor inconclusive
Cc1cc(C)c2sc(N(CCCN(C)C)C(=O)c3ccc(S(=O)(=O)N(C)Cc4ccccc4)cc3)nc2c1	FMDV inh inconclusive, HCV inhibitor inconclusive
Cc1noc(C(C)C)c1C(=O)Nc1ccc(-c2nnc3n2CCCCC3)cc1	none
O/C(=C\c1nc2ccccc2[nH]1)c1cccs1	none
O=C(Nc1ccc(Cl)c(Cl)c1)Nc1ccccc1C(=O)O	AmpC detergent inconclusive, HCMV antiviral -79
COc1cccc(NS(=O)(=O)c2ccc3[nH]cc(C(=O)NCCc4ccc(C)cc4)c(=O)c3c2)c1	AmpC inh no detg 6.3µM (no result: HCV inhibitor)
O=c1ccc2ccccc2c2ccccc12	FMDV inh 13µM, HCMV antiviral -99 (no result: AmpC detergent, AmpC inh no detg, HCV inhibitor)
O=C(Oc1ccc(Cl)c2cccnc12)N1CCCCCC1	HCMV antiviral -100.4
CC(=O)Oc1ccc(/C=C2/SC(=S)N(Cc3ccccc3)C2=O)cc1	none
CCN1CCN(C(=O)C2=CC(c3ccc(OC)cc3)=NS(=O)(=O)N2C)CC1	AmpC detergent inconclusive, HCMV antiviral -64
CCc1nc2ccc(C(=O)NCCOc3ccc(OC)cc3)cn2c1N(C)C(=O)C1CCCCC1	none (no result: AmpC detergent, AmpC inh no detg, HCV inhibitor)
C1CCC(CNc2c3c(nc4nnnn24)CCCC3)CC1	AmpC detergent inconclusive
